Laboratory results taken from PubChem BioAssay (NCATS).
Inconclusive results are not listed. Activity calls are given as the source filed them. Calls come from the whole dose curve; as a rule, active = well fitted cell-killing curve with a large enough effect; inconclusive = small, poorly fitted or top-dose-only effect, or effect the other way; inactive = no such curve, though single readings can be large or run the other way.

Assay: Quantitative High-Throughput drug screen in 47 multiple myeloma cell lines against the NCATS MIPE library collection: OCIMY1_PLB cell viability assay (AID 1918979); note: nearly all actives have a fitted effect of over 35% in size
Conditions: OCI-MY1 myeloma viability, CellTiter-Glo ATP, 48 h; series mostly up to 45.8 µM; viability: at the top concentration
Summary of the method: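 ATP-based CellTiter-Glo luminescence after 48 h drug exposure (37 °C, 5% CO2) of 500 myeloma cells per well. DMSO-only wells set 100% viability, media-only wells 0%; MIPE 4.0 library added by pin tool.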
Potency is the fitted concentration of half-maximal effect.

Structure (SMILES) | viability | Potency
CS(=O)(=O)N(Cc1ccco1)CC(O)Cn1c2ccccc2c2ccccc21 (centres undefined) | 108% (inactive) | –
O=C(OCC#CCSc1nnc(-c2cccc3ccccc23)o1)c1cc2ccccc2s1 | 116% (inactive) | –
C[C@H](NC(=O)c1sccc1OCc1ccc(Cl)cc1)c1ccccc1 | – | 16.6 µM (active)
NC(=O)c1cccc(-c2cc(Nc3ccc(OC(F)(F)F)cc3)ncn2)c1 | 88.4% (inactive) | –
CC1(C)CCC(CN2CCN(c3ccc(C(=O)NS(=O)(=O)c4ccc(NCC5CCOCC5)c([N+](=O)[O-])c4)c(Oc4cnc5[nH]ccc5c4)c3)CC2)=C(c2ccc(Cl)cc2)C1 | – | 10.5 µM (active)
O=C(Nc1cccc(Br)c1)c1cccc(S(=O)(=O)N2CCCCCC2)c1 | – | 14.8 µM (active)
Nc1ncnc2c1ncn2[C@@H]1O[C@@H](CO)[C@H](O)[C@H]1O | 115% (inactive) | –
CNC(=O)c1ccccc1Sc1ccc2c(C=Cc3ccccn3)n[nH]c2c1 | 93.7% (inactive) | –
O=C(Nc1cc(Cl)cc2c1[nH]c1cnccc12)c1cccnc1 | 90.2% (inactive) | –
CC(C)C(=O)Oc1ccc(CO)cc1[C@H](CCN(C(C)C)C(C)C)c1ccccc1 | 96.1% (inactive) | –
Cc1ccccc1C(C(=O)NC1CCCCC1)N(C(=O)Cn1ccnc1C)c1cccc(F)c1 (centres undefined) | 103% (inactive) | –
NC1CCC(Nc2nc(Nc3ccc(C(=O)N4CCCCC4)cc3)c3ncn(-c4cccc(F)c4)c3n2)CC1 (centres undefined) | 125% (inactive) | –
CC[C@H]1OC(=O)[C@H](C)[C@@H](O[C@H]2C[C@@](C)(OC)[C@@H](O)[C@H](C)O2)[C@H](C)[C@@H](O[C@@H]2O[C@H](C)C[C@H](N(C)C)[C@@H]2O)[C@](C)(O)C[C@@H](C)CN(C)[C@H](C)[C@@H](O)[C@]1(C)O | 98.6% (inactive) | –
Cc1cc(OCCCc2c(C(=O)O)n(Cc3cccnc3)c3c(-c4c(COc5ccc(N6CCN([S+](C)(=O)[O-])CC6)cc5)nn(C)c4C)cccc23)cc(C)c1Cl | – | 13.2 µM (active)
COc1cc2c(cc1OC)CN(CCc1ccc(NC(=O)c3cc(OC)c(OC)cc3NC(=O)c3cnc4ccccc4c3)cc1)CC2 | 112% (inactive) | –
CC(C)(C)COc1ccc(-n2cc(C(=O)O)cn2)cc1C#N | 109% (inactive) | –
C[C@]12CCC3c4ccc(O)cc4CCC3C1CCC2=O (some centres undefined) | 103% (inactive) | –
N#CC1(c2ccc(NC(=O)c3cccnc3NCc3ccncc3)cc2)CCCC1 | 105% (inactive) | –
CCOC1OC(=O)C[C@H]1NC(=O)[C@@H]1CCCN1C(=O)[C@@H](NC(=O)c1ccc(N)c(Cl)c1)C(C)(C)C (some centres undefined) | 105% (inactive) | –
NS(=O)(=O)c1ccc(NC2=CC(=O)c3ccccc3C2=O)cc1 | 99.6% (inactive) | –
Cc1c(O)cccc1C(=O)N[C@@H](CSc1ccccc1)[C@H](O)CN1C[C@H]2CCCC[C@@H]2C[C@@H]1C(=O)NC(C)(C)C | – | 20.9 µM (active)
Cc1cnc(C(=O)O)c[n+]1[O-] | 102% (inactive) | –
CC(C)(Cc1ccc2ccccc2c1)NC[C@@H](O)COc1cccc(Cl)c1C#N | 108% (inactive) | –
O=C(NC1CCOCC1)c1ccc(-c2cc(-c3cn[nH]c3-c3ccccn3)ccn2)cc1 | 113% (inactive) | –
